Compound activity deposited in PubChem by several laboratories.
Compounds with a hit are over-represented: about 1.9% of the library has one in this group of screens.
HSF1 activator = increases HSF-1 driven luciferase reporter signal. NIH3T3-HGL HSF-1 luciferase reporter, MG132, 8 h; 100% = twice DMSO control signal. activation, % at 9 µM. actives 1.7% (n = 300,000). AID 504408;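 active = mean replicate activation of at least 50% with a set share of replicates each reaching 50%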;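 also: 0% = median of the neutral control wells and 100% = twice that signal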
Hsp70 act = transcriptional activators of Hsp70; HeLa Hsp70 promoter luciferase reporter, luminescence; scaled: vehicle 0, proteasome-inhibitor control 100%; activation, % at 10 µM; actives 0.04% (n = 200,000);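 active = activation above the mean across all tested compounds plus 3 SD, cutoff set per campaign, cut at about 5.5% in these data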;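 also: 100% = MG132 at 30 µM as the positive control and 0% = DMSO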
zVAD death inh = L929 zVAD cell death inhibition | viability rescue, % at 10 µM | actives 0.38% (n = 220,000) | AID 1377 | L929 zVAD necroptosis rescue, ATP luminescence, 24 h; with zVAD 60 µM;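 active = activation, scaled between plate controls, above about 75%, limit read from the data; inactive = activation under that limit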;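 also: 0% = zVAD with DMSO and 100% = DMSO alone without zVAD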
TNF necrop inh = TNF-alpha cell death inhibition in Jurkat FADD-/- cells | activation (protection from cell death), % at 10 µM | Jurkat FADD-/- TNF necroptosis rescue, ATP luminescence, 24 h; 0 = TNF only, 100 = no-TNF cells | AID 463075 | actives 0.068% (n = 220,000);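 active = activation, meaning protection from cell death, of at least 50% relative to plate controls; inactive = activation below 50%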;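 also: necroptosis triggered by 40 ng/mL TNF-alpha added together with compound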
An asterisk follows results filed as active; . = no result shown.

SMILES | HSF1 activator | Hsp70 act | zVAD death inh | TNF necrop inh
O=C(NC(=O)c1ccccc1O)c1ccc(C(F)(F)F)cc1 | 90.9* | . | 2.4 | -0.9
O=C(CCN1CCC(c2cccs2)=N1)c1cccs1 | 64.7* | . | 1.7 | 3.6
CC(C)CC(/C(O)=C(\C#N)c1nc2ccccc2[nH]1)N1C(=O)c2ccccc2C1=O (centres undefined) | 74.8* | -0.4 | 0.8 | -0.6
Fc1ccc2[nH]c3c(N4CCc5ccccc5C4)ncnc3c2c1 | 29.8 | . | 0.3 | -17.4
CC(C)(C)NC(=O)C(=O)N/N=C/c1ccc(Br)cc1 | 12.6 | 0.1 | 0.9 | -3.1
COc1ccc(CNC(=O)c2ccc(N3CCOCC3)c([N+](=O)[O-])c2)cc1 | 11.4 | 1.5 | -0.7 | -0.1
COc1ccc(N=c2oc3ccc(OC)cc3cc2-c2nc3ccccc3[nH]2)cc1 | 57.7* | 0.1 | -0.4 | 0.5
COC(=O)[C@@]12CCCCN1[C@H](c1ccc(-c3ccc(F)cc3)cc1)[C@@H]1C(=O)N(C)C(=O)[C@@H]12 | 12.7 | . | . | .
Cc1ccc2c(cnn2C(=O)CCC(=O)N2CCCCC2C)c1 (centres undefined) | 2.8 | . | . | .
CC(=O)Nc1ccc(NC(=O)CNC(=O)c2cccc(C)c2)cc1 | 8.6 | . | . | .
O=C(N/N=C/c1cc(Br)cs1)c1c[nH]c2ccccc12 | 48.5 | . | 70.8 | 0.6
Cc1ccc(CNC(=O)C2CCN(C(=O)Nc3ccc(C)cc3)CC2)cc1 | -4.4 | . | . | .
COc1cc(NC(=O)c2ccc([N+](=O)[O-])o2)ccc1NC(=O)c1cccs1 | 126.8* | 0.0 | 5.3 | -18.6
COc1cc(-n2nc(C)c3c2OC(N)=C(C#N)C3c2ccccc2)c(Cl)c(Br)c1O (centres undefined) | 78.2* | 0.0 | 0.8 | -3.0
O=C(NCCN1CCNC1=O)C1CCC(=O)N(Cc2cccc(C(F)(F)F)c2)C1 (centres undefined) | 13.3 | . | . | .
CC(=O)c1ccccc1NC(=O)CCCNC(=O)c1ccc(Cl)cc1 | -7.6 | . | . | .
COc1cc2c(cc1OC)CN(C(=O)C1CCN(S(=O)(=O)c3ccccc3F)CC1)CC2 | 20.4 | . | . | .
CCCCCOc1ccc(N2C(=O)CC(N(O)c3ccccc3)C2=O)cc1 (centres undefined) | 40.1 | 0.2 | 0.9 | -0.4
Cc1cccc(NC(=O)c2cc(-c3cc(C)ccc3O)n[nH]2)c1 | 103.6* | . | . | .
CC(/C=N/NC(=O)Cc1cccs1)=C\c1ccccc1 | 122.3* | 0.1 | 0.1 | 0.4
CC(C)c1nnc(SCc2ccc(CSc3nnc(C(C)C)n3N)cc2)n1N | 80.2* | -0.2 | 0.8 | -0.9
CN1C(N)=NC(=O)/C1=C\c1ccc(Br)cc1 | 1.2 | . | . | .
C/C(CC(=O)Nc1c(C)cc(C)cc1C)=N\NC(=O)c1cnccn1 | 37.5 | 0.4 | 0.0 | 0.5
O=C(c1cn(CC(=O)N2CCCCC2)c2ccccc12)C1CC1 | 61.6* | 0.1 | -0.1 | 0.6
CC(=O)c1ccn(S(=O)(=O)c2ccccc2)c1 | 11.7 | -0.3 | 2.2 | 5.9
SMILES | HSF1 activator | Hsp70 act | zVAD death inh | TNF necrop inh
CSc1nnc2n(CCc3ccccc3)c(=O)c3c4c(sc3n12)CCCC4 | . | -0.3 | -0.1 | -1.5
COC(=O)c1ccc(/C=C(\C#N)c2ccccn2)cc1 | 85.7* | 0.0 | 13.6 | 0.1
O=C(/C=C/c1ccco1)Nc1cccc(NC(=O)/C=C/c2ccco2)n1 | 80.7* | 0.3 | 2.4 | 1.5
O=c1c2cc(N3CCOCC3)ccc2[nH]c(=S)n1Cc1ccccc1Cl | -11.2 | -0.3 | 14.9 | 1.1
C/C(N)=C(/C#N)C(=O)CSc1nnc(-c2ccc3c(c2)OCO3)o1 | 75.8* | 0.2 | 0.1 | 2.3
Cc1ccc(-c2noc(CSc3ccccc3)n2)cc1 | 69.5* | 0.0 | 1.1 | 2.1
CCc1cc(=O)oc2c(CNCc3ccccc3F)c(O)c(Cl)cc12 | 64.5* | . | . | .
CCOC(=O)c1n[nH]c2ccccc12 | -4.5 | -0.1 | 3.5 | -1.4
O=C1c2ccccc2NC(c2ccccc2)N1/N=C/c1ccccc1 (centres undefined) | 43.2 | 0.0 | -0.3 | -4.4
CCOC(=O)COn1c(=O)c(-c2ccc(F)cc2)[n+]([O-])c2ccccc21 | -10.8 | . | . | .
CC(C)(C)NS(=O)(=O)c1cccc(S(=O)(=O)c2cccc(S(=O)(=O)NC(C)(C)C)c2)c1 | . | -0.4 | -0.1 | -3.7
COc1ccc(-c2cc(-c3ccccc3)n[nH]2)c(O)c1 | 44.6 | 0.0 | 65.7 | 6.4
COc1ccc(NC(C)c2ccccc2)cc1 (centres undefined) | 12.4 | 0.0 | 38.8 | 51.5*
CCCN(CCC)CCCNC(=O)CS(=O)Cc1nc(-c2ccc(OC)c(OC)c2)oc1C (centres undefined) | 54.6* | 0.0 | 0.6 | -0.5
CC(C)C(=O)Nc1ccc2c(c1)nc(CCN1CCN(c3ccccn3)CC1)n2C | 8.7 | . | . | .
COc1ccc(OCCC(=O)NCc2ccccc2)cc1 | -9.3 | -0.1 | 0.7 | 0.8
CCOC(=O)c1nc2cc3n(c(C)c-2c1C)C(C)C(CC)=C3C (centres undefined) | -4.3 | -0.2 | -0.4 | -1.2
O=C(NCc1nnc(SCc2ccccc2)n1-c1ccc(F)cc1)C12CC3CC(CC(C3)C1)C2 | 16.0 | -0.3 | 5.2 | -0.3
COc1cccc(CNc2cccc3cccnc23)c1O | 76.4* | 0.1 | -0.3 | -5.2
O=C1c2cccc3cccc(c23)C(=O)N1CCc1ccccc1 | 58.8* | -0.1 | -0.6 | -2.9
COc1cccc(NC(=O)CSc2c3c(nc4ccccc24)CCCC3)c1 | 62.0* | -0.3 | -0.6 | 1.1
CC(=O)c1cccc(NC(=O)CCC(=O)c2ccc(F)cc2)c1 | 28.6 | . | . | .
O=C(Nc1ccccc1N1CCN(C(=O)c2ccc(Cl)cc2)CC1)c1cccc([N+](=O)[O-])c1 | 70.7* | . | . | .
CC1CCN(Cc2nnnn2CCCC(=O)N(C)C(C)c2ccccn2)CC1 (centres undefined) | 0.3 | . | . | .
Cc1ccc(C(=O)Oc2oc(-c3ccco3)nc2C=Nc2ccc(Cl)cc2)cc1 | 85.6* | 0.3 | 0.0 | -0.8
SMILES | HSF1 activator | Hsp70 act | zVAD death inh | TNF necrop inh
O=C(Nc1ccccc1)N1CCCN(c2ccc(C(F)(F)F)cc2[N+](=O)[O-])CC1 | 53.6* | . | 0.9 | 0.9
CN1CCN(C(=O)/C=C/c2ccc(C#N)cc2)CC1 | -4.2 | . | . | .
Cc1ccc(-n2nc(C)c3c2OC(N)=C(C#N)C3c2ccncc2)cc1 (centres undefined) | 62.1* | 0.0 | 4.6 | -1.4
O=C1/C(=C/c2ccc([N+](=O)[O-])cc2)Oc2cc(O)ccc21 | 72.6* | . | . | .
N#Cc1ncc(Cc2ccccc2)nc1C#N | 97.2* | . | . | .
Cc1cccc(C(=O)NNC(=O)CCn2nnc3ccccc32)c1 | 88.8* | -0.2 | 1.3 | 0.2
O=C(N/N=C/c1cc2c(cc1Br)OCO2)c1ccccn1 | 60.1* | . | 0.2 | -7.8
CCCCNC(=O)c1ccc2c(c1)ncn2C1CCCC1 | 12.2 | 0.1 | 4.4 | 3.0
c1ccc(-n2ncc3c(NCc4cccs4)ncnc32)cc1 | 66.0* | 0.1 | 1.8 | 3.1
Cc1ccc(C)c(S(=O)(=O)Nc2ccc(C(=O)N3CCCCC3)cc2)c1 | -1.9 | . | . | .
CC(NC(=O)c1ccco1)c1nc(-c2ccccc2)no1 (centres undefined) | -0.6 | . | . | .
CCCCNC(=S)NNC(=O)c1ccoc1C | 1.9 | -0.1 | -0.3 | -0.5
